# PubChem BioAssay
# Results filed as inconclusive are left out. Active and inactive are the calls of the source.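 Rule for the calls, unless noted: active = cell viability at or below a set limit in both duplicate runs, the limit being the all-compound median minus 4 SD (cut at about 23% in these data, passing the limit was not always enough); inconclusive = no clear call, values can overlap the other calls; inactive = the rest.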
# Experiment: viability of HCT116 without oncogenic beta-catenin – human colon tumor cells, pilot screen (AID 823);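 note: 0% = wells killed by 20 µM Hyamine and 100% = untreated DMSO cell wells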
# Settings: HCT116 beta-catenin knockout viability, CellTiter-Glo, 60 h; at 10 µM; active compounds read low
row,SMILES,viability
1,Cn1c(C(=O)N2CCN(c3ncccn3)CC2)cc2c(=O)n(C)c3ccccc3c21,105% (inactive)
2,CC(=O)Nc1cc(NC(C)=O)c(CC(C)C)s1,94.9% (inactive)
3,COc1ccc(Nc2cc(C)nc3nc(C)nn23)cc1Cl,101% (inactive)
4,O=C(NC1CCCCCC1)C1C2C=CC3(CN(Cc4cccnc4)C(=O)C13)O2 (stereo not given),101% (inactive)
5,CCOC(=O)N1CCN(C(=O)CS(=O)Cc2nc(-c3cccc(C)c3)oc2C)CC1 (stereo not given),104% (inactive)
6,CCOC(=O)Cc1csc(NC(=O)Nc2ccccc2)n1,53.2% (inactive)
7,COc1ccccc1S(=O)(=O)Cc1ccc(C(=O)NCc2ccc3c(c2)OCO3)o1,91.9% (inactive)
8,CCOC(=O)N1CCN(C(=O)c2cc3cc(Br)ccc3oc2=O)CC1,94.9% (inactive)
9,Cn1cnnc1SCCC(=O)Nc1ccccc1,101% (inactive)
10,Nc1c(C(=O)NCc2ccccc2)nnn1Cc1ccccc1,99.8% (inactive)
11,CCC(=O)Nc1nnc(-c2ccco2)o1,93.8% (inactive)
12,O=C1C(C=NCc2ccco2)=C(O)c2ccccc21,82.1% (inactive)
13,CCOC(=O)c1cnc2ccc(C(=O)OC)cc2c1NCCN1CCOCC1,86.6% (inactive)
14,O=C(CSc1oc(-c2ccco2)nc1S(=O)(=O)c1ccc(Cl)cc1)NCC1CCCO1 (stereo not given),96.9% (inactive)
15,O=C(Cn1c(NCCCO)nc2ccccc21)c1cccs1,110% (inactive)
16,O=C(C1CC(c2ccc(F)cc2)=NO1)N1CCN(Cc2ccccc2)CC1 (stereo not given),96.2% (inactive)
17,Cc1nccn1-c1c2c(c(C#N)c3nc4ccccc4n13)CCC2,97.3% (inactive)
18,CCOC(=O)c1ccc(N=c2sc(C(=O)OC)cc(=O)n2CCCN2CCOCC2)cc1,57.4% (inactive)
19,Cc1ccccc1-n1c(Cn2c(=O)sc3ccccc32)nnc1SCC(=O)Nc1nccs1,75.2% (inactive)
20,Cc1cc(S(=O)(=O)N2CCN(c3ccc(F)cc3)CC2)c(C)s1,60.9% (inactive)

row,SMILES,viability
1,Cc1cccc(-n2c(Cc3cc(=O)[nH]c(=O)[nH]3)nnc2SCC(=O)NCC2CCCO2)c1 (stereo not given),93.5% (inactive)
2,CCOc1ccccc1Nc1ncnc2c1cnn2-c1ccccc1,93.6% (inactive)
3,CCC(C(=O)N1CC2(C)CC1CC(C)(C)C2)N1C(=O)c2ccccc2C1=O (stereo not given),91.5% (inactive)
4,CCN(CC)S(=O)(=O)c1ccc(C2CNC(=O)C2)cc1 (stereo not given),106% (inactive)
5,CC(CNCc1ccc2c(c1)OCO2)NCc1ccc2c(c1)OCO2 (stereo not given),75% (inactive)
6,CCCC(c1c(C)n(C)n(-c2ccccc2)c1=O)c1c(C)n(C)n(-c2ccccc2)c1=O,90.2% (inactive)
7,CN1CCCc2cc3c(C(F)(F)F)cc(=O)oc3nc21,94.2% (inactive)
8,O=C1CCCC2=C1C1(O)C(=O)c3ccccc3C1(O)O2 (stereo not given),89.4% (inactive)
9,Clc1ccc(CSc2nnc(-c3cccnc3)n2Cc2ccco2)c(Cl)c1,87.3% (inactive)
10,O=C(Cn1cc2c(n1)CCCCC2)NC1CCN(Cc2ccccc2)CC1,86.5% (inactive)
11,CCCn1c(C(O)c2ccc3c(c2)OCO3)nc2ccccc21 (stereo not given),100% (inactive)
12,Cn1c(SCC(=O)Nc2ccc(F)cc2F)nnc1-c1cccnc1,104% (inactive)
13,COc1ccccc1-c1nc2n(n1)C(c1ccccc1Cl)C(C(N)=O)=C(C)N2 (stereo not given),91% (inactive)
14,COc1ccc(Nc2ccc3c(c2)=NC2(CCCCC2)[N+]=3[O-])cc1,2.19% (active)
15,O=C(CNS(=O)(=O)c1ccc(C(=O)N2CCCCC2)cc1)N1CCCCC1,93.3% (inactive)
16,COc1ccccc1N1CCN(c2cc(=O)n(-c3ccc(Cl)cc3)c(=O)[nH]2)CC1,84.4% (inactive)
17,CCCCNC(=O)CS(=O)Cc1nc(-c2cccc(C)c2)oc1C (stereo not given),96.2% (inactive)
18,c1ccc(COc2ccc(Nc3ncnc4nc[nH]c34)cc2)cc1,85.7% (inactive)
19,Cc1nnc(Sc2nc3c(c(=O)[nH]c(=O)n3C)n2CCc2ccccc2)s1,102% (inactive)
20,CCSC1=N/C(=C\c2ccc(C(=O)O)cc2)C(=O)S1,95.4% (inactive)

# Experiment: viability of PTEN-null HCT116 cells – cell-based, HCT116 clonal line, CellTiter-Glo, pilot screen (AID 824;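 active = viability at or below 27.92% in each of two runs, the all-compound median minus 4 SD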;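 note: 0% = 20 µM Hyamine control and 100% = vehicle cell control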)
# Settings: HCT116 PTEN-deleted viability, 60 h, at 10 µM, active compounds read low
row,SMILES,viability
1,Cn1c(C(=O)N2CCN(c3ncccn3)CC2)cc2c(=O)n(C)c3ccccc3c21,97.2% (inactive)
2,CC(=O)Nc1cc(NC(C)=O)c(CC(C)C)s1,101% (inactive)
3,COc1ccc(Nc2cc(C)nc3nc(C)nn23)cc1Cl,93.5% (inactive)
4,O=C(NC1CCCCCC1)C1C2C=CC3(CN(Cc4cccnc4)C(=O)C13)O2 (stereo not given),107% (inactive)
5,CCOC(=O)N1CCN(C(=O)CS(=O)Cc2nc(-c3cccc(C)c3)oc2C)CC1 (stereo not given),100% (inactive)
6,CCOC(=O)Cc1csc(NC(=O)Nc2ccccc2)n1,53.2% (inactive)
7,COc1ccccc1S(=O)(=O)Cc1ccc(C(=O)NCc2ccc3c(c2)OCO3)o1,87.4% (inactive)
8,CCOC(=O)N1CCN(C(=O)c2cc3cc(Br)ccc3oc2=O)CC1,89.7% (inactive)
9,Cn1cnnc1SCCC(=O)Nc1ccccc1,99.5% (inactive)
10,Nc1c(C(=O)NCc2ccccc2)nnn1Cc1ccccc1,91.2% (inactive)
11,CCC(=O)Nc1nnc(-c2ccco2)o1,102% (inactive)
12,O=C1C(C=NCc2ccco2)=C(O)c2ccccc21,89.9% (inactive)
13,CCOC(=O)c1cnc2ccc(C(=O)OC)cc2c1NCCN1CCOCC1,92.1% (inactive)
14,O=C(CSc1oc(-c2ccco2)nc1S(=O)(=O)c1ccc(Cl)cc1)NCC1CCCO1 (stereo not given),95.1% (inactive)
15,O=C(Cn1c(NCCCO)nc2ccccc21)c1cccs1,91.7% (inactive)
16,O=C(C1CC(c2ccc(F)cc2)=NO1)N1CCN(Cc2ccccc2)CC1 (stereo not given),101% (inactive)
17,Cc1nccn1-c1c2c(c(C#N)c3nc4ccccc4n13)CCC2,93.1% (inactive)
18,CCOC(=O)c1ccc(N=c2sc(C(=O)OC)cc(=O)n2CCCN2CCOCC2)cc1,52.6% (inactive)
19,Cc1ccccc1-n1c(Cn2c(=O)sc3ccccc32)nnc1SCC(=O)Nc1nccs1,59.9% (inactive)
20,Cc1cc(S(=O)(=O)N2CCN(c3ccc(F)cc3)CC2)c(C)s1,60.3% (inactive)

row,SMILES,viability
1,Cc1cccc(-n2c(Cc3cc(=O)[nH]c(=O)[nH]3)nnc2SCC(=O)NCC2CCCO2)c1 (stereo not given),92.3% (inactive)
2,CCOc1ccccc1Nc1ncnc2c1cnn2-c1ccccc1,91.1% (inactive)
3,CCC(C(=O)N1CC2(C)CC1CC(C)(C)C2)N1C(=O)c2ccccc2C1=O (stereo not given),96.8% (inactive)
4,CCN(CC)S(=O)(=O)c1ccc(C2CNC(=O)C2)cc1 (stereo not given),102% (inactive)
5,CC(CNCc1ccc2c(c1)OCO2)NCc1ccc2c(c1)OCO2 (stereo not given),77.2% (inactive)
6,CCCC(c1c(C)n(C)n(-c2ccccc2)c1=O)c1c(C)n(C)n(-c2ccccc2)c1=O,103% (inactive)
7,CN1CCCc2cc3c(C(F)(F)F)cc(=O)oc3nc21,102% (inactive)
8,O=C1CCCC2=C1C1(O)C(=O)c3ccccc3C1(O)O2 (stereo not given),88.7% (inactive)
9,Clc1ccc(CSc2nnc(-c3cccnc3)n2Cc2ccco2)c(Cl)c1,88.2% (inactive)
10,O=C(Cn1cc2c(n1)CCCCC2)NC1CCN(Cc2ccccc2)CC1,83.4% (inactive)
11,CCCn1c(C(O)c2ccc3c(c2)OCO3)nc2ccccc21 (stereo not given),102% (inactive)
12,Cn1c(SCC(=O)Nc2ccc(F)cc2F)nnc1-c1cccnc1,95% (inactive)
13,COc1ccccc1-c1nc2n(n1)C(c1ccccc1Cl)C(C(N)=O)=C(C)N2 (stereo not given),85.9% (inactive)
14,COc1ccc(Nc2ccc3c(c2)=NC2(CCCCC2)[N+]=3[O-])cc1,1.61% (active)
15,O=C(CNS(=O)(=O)c1ccc(C(=O)N2CCCCC2)cc1)N1CCCCC1,90.8% (inactive)
16,COc1ccccc1N1CCN(c2cc(=O)n(-c3ccc(Cl)cc3)c(=O)[nH]2)CC1,77.7% (inactive)
17,CCCCNC(=O)CS(=O)Cc1nc(-c2cccc(C)c2)oc1C (stereo not given),98.1% (inactive)
18,c1ccc(COc2ccc(Nc3ncnc4nc[nH]c34)cc2)cc1,83% (inactive)
19,Cc1nnc(Sc2nc3c(c(=O)[nH]c(=O)n3C)n2CCc2ccccc2)s1,100% (inactive)
20,CCSC1=N/C(=C\c2ccc(C(=O)O)cc2)C(=O)S1,100% (inactive)
